Values joined by “and” are separate entries in the source; they are usually repeats but may differ in a detail not shown here. Equal entries are not always repeated. More than one record can exist for a structure, and the calls need not agree. Active and inactive are the calls of the source. How the source made its calls: active means hit-call score of the fitted dose curve at least 0.9, where 1 is the maximum; inactive means score below 0.9.

Assay [1] is described as follows: ATG_PPRE_CIS: Attagene CIS-FACTORIAL HepG2 Assay for human Peroxisome Proliferator-activated Response Element (PPRE) (AID 2282958). The settings on record: HepG2 PPRE cis-element reporter, Attagene transcription factor profiling; actives raise or lower the signal. In a few lines: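 After human HepG2 hepatoma cells were transiently transfected with cis-promoter reporter constructs, they were exposed to test chemicals for 24 hours. Reporter RNA was then reverse-transcribed, PCR-amplified, FAM-labeled, HpaI-digested and quantified by capillary electrophoresis.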

The nature of assay [2]: BSK_3C_TissueFactor: BioMAP Diversity Plus: 3C Assay for Tissue Factor Biomarker Activity (AID 2282997). Conditions: BioMAP 3C HUVEC, tissue factor biomarker readout; actives raise or lower the signal. A digest of the protocol:
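Values derive from bidirectional curve fitting against DMSO of Tissue Factor ELISA signals, taken 24 h after dosing primary human umbilical vein endothelial cells.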

Assay [3] is described as follows: BSK_3C_uPAR: BioMAP Diversity Plus: 3C Assay for Urokinase-type plasminogen activator receptor (uPAR) Biomarker Activity (AID 2282998). The settings on record: BioMAP 3C HUVEC, uPAR biomarker ELISA; actives raise or lower the signal. In a few lines: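 ELISA readout of uPAR on human vascular endothelium (umbilical vein primary cells), taken 24 h after chemical dosing. Increases and decreases are both fitted relative to DMSO vehicle.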

Assay [4] in a line: BSK_3C_VCAM1: BioMAP Diversity Plus: 3C Assay for Vascular cell adhesion molecule 1 (VCAM1) Biomarker Activity (AID 2282999). Conditions: BioMAP 3C HUVEC, VCAM1 ELISA, cytokine-stimulated; actives raise or lower the signal. A digest of the protocol: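 Human umbilical vein endothelial cells were dosed with compound for 24 h, after which cell-surface VCAM-1 was quantified by ELISA. Bidirectional curve fitting used DMSO as negative control and activity baseline.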
On the technique in general: In an ELISA, binding on a coated surface is turned into a signal by an enzyme label.

Assay [5] can be described thus: BSK_3C_Proliferation: Cell Proliferation Assessment in the BioMAP Diversity Plus: 3C Assay (AID 2283006).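 On AC50: potency may reflect either rise or fall in cell number versus DMSO.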 The settings on record: primary human endothelial cells (HUVEC). In a few lines:
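Human umbilical vein endothelial cells were grown sub-confluent and exposed to chemical for 48 h, then fixed with 10% TCA and stained with 0.1% sulforhodamine B; absorbance at 560 nm gave relative cell number, fitted bidirectionally against DMSO baseline.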

Read-out in assay [6]: E-selectin (Homo sapiens) (UniProt P16581)
Nature of the assay: BSK_3C_Eselectin: BioMAP Diversity Plus: 3C Assay for Eselectin Biomarker Activity (AID 2283015).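 On outcome: cell surface E-selectin protein quantified by ELISA 24 h after dosing.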 Conditions: primary human endothelial cells (HUVEC); actives raise or lower the signal. A digest of the protocol:
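Human vascular endothelium from umbilical vein is exposed to test chemicals for 24 h. E-selectin levels are read by ELISA and compared with DMSO controls.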

Read-out in assay [7]: Interleukin-1 alpha (IL1a), IL1A (gene 3552)
As to the kind of experiment: BSK_BE3C_IL1a: BioMAP Diversity Plus: BE3C Assay for Interleukin-1 alpha (IL1a) Biomarker Activity (AID 2283016). Conditions: primary human bronchial epithelial cells; actives raise or lower the signal. A digest of the protocol:
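Human primary bronchial epithelial cells (BE3C system) were dosed with compound and IL-1a measured by ELISA 24 h later. Activity was fitted bidirectionally against DMSO baseline; cytotoxicity was tracked in parallel cultures by SRB total-protein staining.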

Read-out in assay [8]: Plasminogen activator inhibitor-1 (PAI1), SERPINE1 (gene 5054)
As to the kind of experiment: BSK_BE3C_PAI1: BioMAP Diversity Plus: BE3C Assay for Plasminogen activator inhibitor-1 (PAI1) Biomarker Activity (AID 2283037). Conditions: primary human bronchial epithelial cells; actives raise or lower the signal. A digest of the protocol: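 Human primary bronchial epithelial cells were exposed to chemical for 24 h, then PAI-1 was quantified by ELISA. Activity was fitted bidirectionally relative to the DMSO negative control baseline.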

Read-out in assay [9]: Tissue plasminogen activator (tPA), PLAT (gene 5327)
As to the kind of experiment: BSK_BE3C_tPA: BioMAP Diversity Plus: BE3C Assay for Tissue plasminogen activator (tPA) Biomarker Activity (AID 2283041).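 Further: tPA level quantified by ELISA one day after compound addition.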 Conditions: primary human bronchial epithelial cells; actives raise or lower the signal. In a few lines: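 Human primary bronchial epithelial cells were dosed with chemical and tPA biomarker levels measured by ELISA 24 hours later. Activity was fitted bidirectionally against DMSO as negative control and baseline.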

Read-out in assay [10]: serum amyloid A (SAA), SAA1 (gene 6288)
As to the kind of experiment: BSK_CASM3C_SAA: BioMAP Diversity Plus: CASM3C Assay for serum amyloid A (SAA) Biomarker Activity (AID 2283049).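 Further: SAA protein level quantified by ELISA.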 Conditions: primary human coronary artery smooth muscle cells; actives raise or lower the signal.

Read-out in assay [11]: Thrombomodulin, THBD (gene 7056)
As to the kind of experiment: BSK_CASM3C_Thrombomodulin: BioMAP Diversity Plus: CASM3C Assay for Thrombomodulin Biomarker Activity (AID 2283051).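 Further: thrombomodulin protein level measured by ELISA 24 h after dosing.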 Conditions: primary human coronary artery smooth muscle cells; actives raise or lower the signal.

Read-out in assay [12]: Macrophage colony-stimulating factor (MCSF), CSF1 (gene 1435)
Nature of the assay: BSK_hDFCGF_MCSF: BioMAP Diversity Plus: hDFCGF Assay for Macrophage colony-stimulating factor (MCSF) Biomarker Activity (AID 2283060). The settings on record: primary human foreskin fibroblasts; actives raise or lower the signal. In a few lines:
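M-CSF levels, determined by ELISA, are taken at 24 h after dosing human skin fibroblasts. Responses in either direction are fitted with DMSO serving as the baseline.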

Read-out in assay [13]: Interleukin-1 alpha (IL1a), IL1A (gene 3552)
Nature of the assay: BSK_KF3CT_IL1a: BioMAP Diversity Plus: KF3CT Assay for Interleukin-1 alpha (IL1a) Biomarker Activity (AID 2283070). The settings on record: primary human keratinocytes with fibroblasts; actives raise or lower the signal. A digest of the protocol:
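Human keratinocyte plus foreskin fibroblast primary co-culture, sampled 24 h after chemical dosing. IL-1a measured by ELISA; responses fitted bidirectionally against DMSO baseline (negative control), so gain or loss of signal both count.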

Read-out in assay [14]: C-C motif chemokine 2 (Homo sapiens) (UniProt P13500)
Nature of the assay: BSK_KF3CT_MCP1: BioMAP Diversity Plus: KF3CT Assay for Monocyte Chemoattractant Protein 1 (MCP1/CCL2) Biomarker Activity (AID 2283073). Conditions: primary human keratinocytes with fibroblasts; actives raise or lower the signal. A digest of the protocol:
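Keratinocytes and foreskin fibroblasts were co-cultured, dosed with chemical, and sampled 24 h later. MCP-1 was quantified by ELISA, and the endpoint was analyzed with bidirectional fitting using DMSO as negative control.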

Read-out in assay [15]: Matrix Metallopeptidase 9 (MMP9), MMP9 (gene 4318)
As to the kind of experiment: BSK_KF3CT_MMP9: BioMAP Diversity Plus: KF3CT Assay for Matrix Metallopeptidase 9 (MMP9) Biomarker Activity (AID 2283074).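 On AC50: MMP9 protein level quantified by ELISA in the co-culture.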 The settings on record: primary human keratinocytes with fibroblasts; actives raise or lower the signal. In a few lines: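 Keratinocyte plus foreskin fibroblast human primary skin co-culture was dosed with chemical and MMP-9 was quantified by ELISA 24 h later. Bidirectional curve fitting used DMSO as negative control and activity baseline.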

Read-out in assay [16]: Interleukin-1 alpha (IL1a), IL1A (gene 3552)
Nature of the assay: BSK_LPS_IL1a: BioMAP Diversity Plus: LPS Assay for Interleukin-1 alpha (IL1a) Biomarker Activity (AID 2283080). The settings on record: primary human HUVEC with PBMC; actives raise or lower the signal. A digest of the protocol:
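Measured: IL-1 alpha via ELISA at 24 h in LPS-activated human umbilical vein endothelium–PBMC co-culture. Baseline: DMSO, bidirectional fitting.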

Assay [17] can be described thus: BSK_LPS_PGE2: BioMAP Diversity Plus: LPS Assay for Prostaglandin E2 (PGE2) Biomarker Activity (AID 2283082).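 On AC50: secreted prostaglandin E2 measured by ELISA in LPS-stimulated co-culture.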 The settings on record: primary human HUVEC with PBMC; actives raise or lower the signal. In a few lines:
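HUVEC plus PBMC co-culture stimulated with LPS; secreted PGE2 quantified by ELISA 24 h after chemical dosing. Activity fitted bidirectionally against DMSO as negative control and baseline; parallel SRB total-protein staining served as cytotoxicity check.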

Read-out in assay [18]: Tumor necrosis factor (Homo sapiens) (UniProt P01375)
Nature of the assay: BSK_LPS_TNFa: BioMAP Diversity Plus: LPS Assay for Tumour Necrosis Factor alpha (TNFa) Biomarker Activity (AID 2283085).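 On AC50: TNFa protein level quantified by ELISA in the co-culture.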 The settings on record: primary human HUVEC with PBMC; actives raise or lower the signal. In a few lines:
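Human umbilical vein endothelial cells co-cultured with PBMC were exposed to test chemical and TNFa measured by ELISA 24 h after dosing. Bidirectional curve fitting was done relative to DMSO as negative control and baseline.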

A short description of assay [19]: BSK_SAg_PBMCCytotoxicity: PBMC Cytotoxicity Assessment in the BioMAP Diversity Plus: SAg Assay (AID 2283093).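 Further: PBMC viability measured as Alamar Blue reduction fluorescence at 546/580 nm; fitted both ways against DMSO so a hit may be loss or gain of signal.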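 On AC50: PBMC superantigen activated with SEB plus TSST-1 one hour after compound addition.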 The settings on record: primary human HUVEC with PBMC. In a few lines: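 Human umbilical vein endothelial cells co-cultured with PBMC; PBMC (75,000/well) pre-treated with compound 1 h, then activated with SEB and TSST-1 (20 ng/mL final each) for 90 h. Alamar Blue added 6 h, fluorescence 546/580 nm; bidirectional fit versus DMSO.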

The target in assay [20] is Retinoic acid receptor alpha (Homo sapiens) (UniProt P10276). Nature of the assay: ATG_DR5_RAR_CIS: Attagene CIS-FACTORIAL HepG2 Assay for human Retinoic Acid Receptor Alpha (RARE), DR5 submotif (AID 2282934). Conditions: HepG2 Attagene cis-factorial RARE DR5 reporter, mRNA; actives raise or lower the signal. A digest of the protocol: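 Endpoint fitted in both directions relative to DMSO as negative control. It reflects DR5 cis-element reporter mRNA induction in transiently transfected HepG2 cells, measured 24 h after dosing through RT-PCR and fluorescent capillary electrophoresis.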
Chain of Retinoic acid receptor alpha (Homo sapiens) (P10276 whole entry, looked up): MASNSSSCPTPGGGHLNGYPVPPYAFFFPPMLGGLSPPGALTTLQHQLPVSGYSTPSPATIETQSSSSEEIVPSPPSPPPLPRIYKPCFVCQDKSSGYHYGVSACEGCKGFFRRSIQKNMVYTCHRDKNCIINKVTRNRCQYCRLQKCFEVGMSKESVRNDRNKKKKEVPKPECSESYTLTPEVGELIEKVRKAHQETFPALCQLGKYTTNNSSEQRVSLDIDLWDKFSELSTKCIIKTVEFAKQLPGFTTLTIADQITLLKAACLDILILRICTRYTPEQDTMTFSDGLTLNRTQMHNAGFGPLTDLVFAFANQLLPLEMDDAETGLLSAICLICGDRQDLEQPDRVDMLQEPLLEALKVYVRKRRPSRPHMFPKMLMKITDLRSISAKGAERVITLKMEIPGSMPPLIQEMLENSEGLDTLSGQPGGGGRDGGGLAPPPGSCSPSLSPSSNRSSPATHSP

Chain of E-selectin (Homo sapiens) (P16581 whole entry, looked up): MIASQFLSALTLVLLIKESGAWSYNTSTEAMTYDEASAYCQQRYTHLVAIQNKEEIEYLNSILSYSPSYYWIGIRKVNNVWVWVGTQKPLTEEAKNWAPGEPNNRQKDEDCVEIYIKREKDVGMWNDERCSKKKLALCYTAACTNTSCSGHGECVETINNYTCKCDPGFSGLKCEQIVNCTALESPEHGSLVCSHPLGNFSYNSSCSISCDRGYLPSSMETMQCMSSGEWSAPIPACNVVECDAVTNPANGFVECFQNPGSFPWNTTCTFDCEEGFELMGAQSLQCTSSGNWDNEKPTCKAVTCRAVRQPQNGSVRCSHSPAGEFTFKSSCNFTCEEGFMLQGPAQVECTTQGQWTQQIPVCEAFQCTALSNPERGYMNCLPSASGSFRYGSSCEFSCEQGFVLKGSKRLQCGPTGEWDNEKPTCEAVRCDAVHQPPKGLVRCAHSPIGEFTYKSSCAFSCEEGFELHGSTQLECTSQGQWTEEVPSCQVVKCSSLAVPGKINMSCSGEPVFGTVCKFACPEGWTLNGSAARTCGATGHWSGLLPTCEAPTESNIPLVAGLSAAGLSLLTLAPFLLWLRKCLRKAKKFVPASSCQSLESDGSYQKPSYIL
Chain of Tumor necrosis factor (Homo sapiens) (P01375 whole entry, looked up): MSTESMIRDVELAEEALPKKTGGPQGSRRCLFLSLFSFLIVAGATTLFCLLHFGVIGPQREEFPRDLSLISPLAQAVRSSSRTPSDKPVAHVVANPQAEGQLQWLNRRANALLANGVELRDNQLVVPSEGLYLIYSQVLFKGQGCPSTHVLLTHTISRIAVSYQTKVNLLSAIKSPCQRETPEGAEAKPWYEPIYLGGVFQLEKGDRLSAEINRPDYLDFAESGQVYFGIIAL

`N#CCCCCC#N`: the compound was called inactive in assay [1], in assay [2], in [3], in assay [4], in assay [5] and in assay [6]. The result in [7], in assay [8], in [9], in assay [10], in [11] and in assay [12] was inactive. Moreover, the result in [13], in assay [14], in assay [15], in [16], in assay [17] and in [18] was inactive. In addition, the outcome in assay [19] was inactive.
What is called AC50 is the concentration at which the activity in the assay is half-maximal. As to `Oc1ccc(C2(c3ccc(O)cc3)c3ccccc3-c3ccccc32)cc1`, the half-maximal activity concentration (AC50) in [2] is 12.7 µM (active) and 12.5 µM (active); in assay [3], 11.5 µM (active) and 9 µM (active); in assay [4] it was 15.6 µM (active) and 14 µM (active); in assay [5], 6.04 µM (active) and 6.12 µM (active); in [6], 18.1 µM (active) and 23.5 µM (active); in assay [7] it was 5.35 µM (active) and 5.31 µM (active). Moreover, the AC50 in assay [8] was 5.27 µM (active) and 5.31 µM (active); in assay [10] it was 20 µM (active); in assay [11] it was 1.93 µM (active) and 20 µM (active); in assay [12] it was 2.26 µM (active) and 2.51 µM (active); in assay [13] it was 8.68 µM (active) and 6.35 µM (active); in assay [14], 5.75 µM (active) and 6.7 µM (active). The AC50 was 5.39 µM (active) and 5.41 µM (active) in assay [15]; 32.7 µM (active) in [16]; 11.8 µM (active) in assay [17]; 30.9 µM (active) and 36.3 µM (active) in assay [18]; 12.1 µM (active) and 12.3 µM (active) in assay [19]. The outcome in assay [9], in [16] and in assay [17] was inactive.
Regarding `Nc1ccccc1C(=O)OCCc1ccccc1`, the compound was classed as inactive in assay [20].
Turning to `O=[N+]([O-])C=Cc1ccccc1`, the AC50 in assay [1] was 61.5 µM (active); in assay [2] it was 4.68 µM (active); in assay [3], 5.53 µM (active); in assay [4], 6.25 µM (active); in assay [5] it was 1.37 µM (active); in [6], 6.94 µM (active). For the same compound, the AC50 in assay [7] is 2.28 µM (active); in [11], 20 µM (active); in [12], 2.91 µM (active); in [13], 5.78 µM (active); in assay [14], 20 µM (active); in [15] it was 3.08 µM (active). Besides, the AC50 was 8.05 µM (active) in assay [16], 5.81 µM (active) in [17], 9.91 µM (active) in [18] and 13 µM (active) in assay [19]. The outcome in assay [8], in assay [9] and in assay [10] was inactive.
For the compound `C[C@]12CC[C@H]3[C@@H](CC[C@@]45O[C@@H]4C(O)=C(C#N)C[C@]35C)[C@@H]1CC[C@@H]2O`, in assay [1], the outcome was inactive.
Regarding `CC(C)(c1cc(Cl)c(O)c(Cl)c1)c1cc(Cl)c(O)c(Cl)c1`, the AC50 was 24.2 µM (active) in assay [2]; 9.36 µM (active) in assay [3]; 13.4 µM (active) in assay [4]; 15.2 µM (active) in assay [5]; 12 µM (active) in [6]; 5.29 µM (active) in [7]. For the same compound, the AC50 in [10] was 32.1 µM (active); in assay [12], 12.2 µM (active); in [13], 9.44 µM (active); in assay [14], 10 µM (active); in assay [15], 8.32 µM (active); in assay [16] it was 31.5 µM (active). Further, the AC50 is 22.9 µM (active) in assay [17], 31.4 µM (active) in [18] and 36.3 µM (active) in [19]. The outcome in [8], in assay [9] and in assay [11] was inactive.

These data come from PubChem BioAssay (EPA / NIEHS).
